Assay results: PubChem BioAssay (EPA / NIEHS)
Records with an inconclusive call do not appear. Active and inactive are the calls of the source. How the source made its calls: active means hit-call score of the fitted dose curve at least 0.9, where 1 is the maximum; inconclusive means response in the unintended direction; inactive means score below 0.9.

read-out: Glyceraldehyde-3-phosphate dehydrogenase (Homo sapiens) (UniProt P04406); assay: CLD_GAPDH_48hr: CellzDirect (CLD) Gene Expression Assay for Baseline Control (Glyceraldehyde 3-phosphate dehydrogenase) at 48 hours (AID 2283706);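 further: active means higher GAPDH mRNA than DMSO vehicle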
Procedure: CLD_48hr is a cell-based, multiplexed-readout assay that uses hepatocyte, a human liver primary cell, with measurements taken at 48 hours after chemical dosing in a 96-well plate.CLD_GAPDH_48hr is one of 16 assay component(s) measured or calculated from the CLD_48hr assay. It is designed to make measurements of mRNA induction, a form of inducible reporter, as detected with chemiluminescence signals by Quantitative Nuclease Protection Assay (qNPA) technology.Data from the assay component CLD_GAPDH_48hr was analyzed at the endpoint, CLD_GAPDH_48hr, in the positive analysis fitting direction relative to DMSO as the negative control and baseline of activity. Using a type of inducible reporter, gain-of-signal activity can be used to understand changes in the reporter gene as they relate to the gene GAPDH. Furthermore, this assay endpoint can be referred to as a secondary readout, because this assay has produced multiple assay endpoints where this one serves a background control function. To generalize the intended target to other relatable targets, this assay endpoint is annotated to the background measurement intended target family, where subfamily is baseline control.
Human hepatocyte cultures were treated daily for two consecutive days with fresh dosing solutions containing appropriate concentrations of the 320 ToxCast chemicals (chemical identities were blinded to CellzDirect and other ToxCast collaborators), vehicle control (0.2% DMSO), and positive control inducers as summarized in Table 1. Due to the large number of treatment groups and chemicals examined, the ToxCast chemicals were divided into two groups (spanning two independent cultures of hepatocytes from separate donor preparations (Hu778: ToxCast plates 1 and 2; Hu776: ToxCast plates 3 and 4). Each preparation of human hepatocyte cultures was treated with respective vehicle control, medium only control, set of six positive controls/reference chemicals for the five hepatic receptor pathways, and a subset of eight of the ToxCast chemicals (indoxacarb, pyrithiobac-sodium, norflurazon, cyhalofop-butyl, methomyl, thiram, acetochlor, and propiconazole). These replicate data, coupled with internal replicates designed within the blinded ToxCast chemical library, provided additional data to evaluate interindividual differences between hepatocyte preparations and their potential impact on chemical profiles.Cell morphology and integrity were evaluated using phase-contrast microscopy as an indicator of hepatocyte cell health (Tyson & Green, 1987). Cultures for each treatment group (i.e., media, vehicle [0.2% DMSO], positive control inducers [multiple concentrations], and the ToxCast chemicals [multiple concentrations]) were observed and cell morphology was assessed relative to vehicle control cultures at each harvest time point (0, 6, 24, or 48 h). […] Images were evaluated at the conclusion of the study to assess changes in cell integrity and account for the effects of chemical exposure on uncharacteristic changes in concentration-dependent gene expression profiles. The results from these determinations of apparent cytotoxicity were annotated (yes/no) alongside the corresponding qNPA data for reference.At the conclusion of each treatment period, hepatocyte cultures (96-well) were washed with 1 volume of HBSS, lysed by addition of 25 ul ArrayPlate lysis buffer (HTG, Tucson, AZ), and 70 ul/well of Denaturation Oil, denatured by incubation at 95C for 10 min, and frozen at approximately -70C until analysis by nuclease protection assay (qNPA) (Roberts et al., 2007). For qNPA analysis, cell lysates were thawed at 50C for approximately 30 min, qNPA probes were added, and samples were incubated at 95C for 10 min to begin the detection process by denaturing the target RNA, dissociating the duplexes and secondary structure hybridization. At the conclusion of the hybridization period, S1 nuclease reagent was added to each sample to digest all nonprotected nucleotides at 50C for 60-90 min. […]

Sequence of Glyceraldehyde-3-phosphate dehydrogenase (Homo sapiens) (P04406 whole entry, looked up): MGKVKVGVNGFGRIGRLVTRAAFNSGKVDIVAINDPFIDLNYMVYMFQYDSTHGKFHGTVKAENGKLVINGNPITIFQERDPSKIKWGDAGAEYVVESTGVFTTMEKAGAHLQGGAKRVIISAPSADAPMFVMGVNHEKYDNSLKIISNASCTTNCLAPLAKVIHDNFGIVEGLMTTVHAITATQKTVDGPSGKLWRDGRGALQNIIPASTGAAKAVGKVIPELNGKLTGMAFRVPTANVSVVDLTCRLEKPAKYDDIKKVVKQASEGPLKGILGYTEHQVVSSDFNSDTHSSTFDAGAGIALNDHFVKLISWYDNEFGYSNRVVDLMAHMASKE

Structure (SMILES) | outcome
CNC(=O)ON=C(SC)C(=O)N(C)C | inactive
CSC1=N[C@@](C)(c2ccccc2)C(=O)N1Nc1ccccc1 | inactive
CCCSP(=O)(OCC)SCCC | inactive
C[N+]1(C)CCCCC1 | inactive
S=C1NCCN1 | inactive
CCCOCC(=Nc1ccc(Cl)cc1C(F)(F)F)n1ccnc1 | inactive
CC(C)=CC1C(C(=O)OCN2C(=O)C3=C(CCCC3)C2=O)C1(C)C (centres undefined) | inactive
CCCCOC(=O)c1ccccc1C(=O)O | inactive
CCC(CC)Nc1c([N+](=O)[O-])cc(C)c(C)c1[N+](=O)[O-] | inactive
CCc1cnc(C2=NC(C)(C(C)C)C(=O)N2)c(C(=O)O)c1 (centres undefined) | inactive
CC(=NC#N)N(C)Cc1ccc(Cl)nc1 | inactive
CSc1nnc(C(C)(C)C)c(=O)n1N | inactive
CN(C)NC(=O)CCC(=O)O | inactive
COc1cc(OC)nc(Sc2cccc(Cl)c2C(=O)O)n1 | inactive
CCOP(=O)(OCC)Oc1cc(C)nc(C(C)C)n1 | inactive
CC1=NNC(=O)N(/N=C/c2cccnc2)C1 | inactive
CN(C)[C@@H]1C(=O)C(C(N)=O)=C(O)[C@@]2(O)C(=O)C3=C(O)c4c(O)cccc4[C@@](C)(O)[C@H]3[C@H](O)[C@@H]12 | inactive

Structure (SMILES) | outcome
CC(C)N(C(=O)SCC(Cl)=C(Cl)Cl)C(C)C | inactive
COP(=O)(OC)OC(Br)C(Cl)(Cl)Br (centres undefined) | inactive
CNC(=O)ON=C(C)SC | inactive
CN(C)C(=O)Nc1cccc(C(F)(F)F)c1 | inactive
Nc1nc(N)nc(NC2CC2)n1 | inactive
CC[C@H](C)[C@H]1O[C@]2(C=C[C@@H]1C)C[C@@H]1C[C@@H](C/C=C(\C)[C@@H](O[C@H]3C[C@H](OC)[C@@H](O[C@H]4C[C@H](OC)[C@@H](NC)[C@H](C)O4)[C@H](C)O3)[C@@H](C)/C=C/C=C3\CO[C@@H]4[C@H](O)C(C)=C[C@@H](C(=O)O1)[C@]34O)O2 | inactive
COP(=O)(NC(C)=O)SC (centres undefined) | inactive
CCCOc1nn(C(=O)NS(=O)(=O)c2ccccc2C(=O)OC)c(=O)n1C | inactive
CCc1cccc(C)c1N(C(=O)CCl)C(C)COC (centres undefined) | inactive
O=c1ccc(=O)[nH][nH]1 | inactive
CC1(C(=O)Nc2ccc(O)c(Cl)c2Cl)CCCCC1 | inactive
CN1COCN(Cc2cnc(Cl)s2)C1=N[N+](=O)[O-] | inactive
N#CSCSC#N | inactive
Cc1nn(-c2cc(NS(C)(=O)=O)c(Cl)cc2Cl)c(=O)n1C(F)F | inactive
CCOC(=O)CC(SP(=O)(OC)OC)C(=O)OCC (centres undefined) | inactive
CCC(=NOC/C=C/Cl)C1=C(O)CC(C2CCOCC2)CC1=O (centres undefined) | inactive
Nc1c(Cl)cc([N+](=O)[O-])cc1Cl | inactive
